This passage reports Potency and activity change, negative = cytotoxic results from PubChem BioAssay (Tox21).

Results filed as inconclusive are left out. A call without a number means that no potency is given here. A number with no mark means an inactive call. Calls of active or inactive are those of the source. Calls come from the whole dose curve; as a rule, active = well fitted cell-killing curve with a large enough effect in the repeat runs; inconclusive = weak or mixed curves; inactive = flat fitted curve, though single readings scatter.

The experiment in a line: qHTS RealTime-Glo MT Cell Viability Assay in HepG2 cells - 16 hour (AID 1224885). Note: nearly all actives have a fitted effect of over 50% in size. To be noted: RealTime-Glo luminescence; series mostly up to 76.8 µM. Summed up:
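HepG2 suspension premixed with RealTime-Glo reagents is plated at 600 cells per well and left 5 h at 37 C/5% CO2. Compounds in DMSO then go in, and bioluminescence reflecting viable cell number is recorded over 40 h.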
(qHTS replaces the single test concentration by a dilution series.)
With `CN1CCC(=C2c3ccccc3Sc3ccccc32)CC1`, the Potency entry was “inactive”.

Turning to `C=C1[C@H]2CC[C@@H]3[C@H]2C(C)(C)CCC[C@]13C`, the Potency entry was “inactive”.

Take `CN1C[C@H]2c3ccccc3Oc3ccc(Cl)cc3[C@@H]2C1`: the Potency result was “inactive”.

Turning to `O=CC1CC=CCC1` (stereo not given), the Potency result was “inactive”.

For `CC(CSC(=O)c1ccccc1)C(=O)N1C[C@@H](Sc2ccccc2)C[C@H]1C(=O)O` (stereo not given in full), the activity change, negative = cytotoxic is 2.9% [at 15.8 µM].

Take `C=CCOc1ccccc1OCC(O)CNC(C)C` (stereo not given): the Potency result is “inactive”.

`C#CCN(C)CCCOc1ccc(Cl)cc1Cl`: the Potency result was “inactive”.

For `CCCCCCCCCCCc1ccccc1`, the Potency entry was “inactive”.

Consider `C[C@@H]1C[C@H]2O[C@@]3(O[C@@H]2C(C)(C)O)[C@H](O)[C@@]2(C)[C@@H]4CC[C@H]5C(C)(C)[C@@H](O[C@@H]6OC[C@@H](O)[C@H](O)[C@H]6O)CC[C@@]56C[C@@]46CC[C@]2(C)[C@@H]13`, for which the Potency entry is “inactive”.

Turning to `COCCCN1CCC(NC(=O)c2cc(Cl)c(N)c3c2OCC3)CC1`, the Potency entry is “inactive”.

For the compound `CC(=O)[O][Al][O]C(C)=O`, the Potency result is “inactive”.

For the compound `c1ccc(CNCCNCc2ccccc2)cc1`, the Potency result was “inactive”.

For `CC1CCC(=O)C1=O` (stereo not given), the Potency result was “inactive”.

As to `O=S(c1cc(Cl)cc(Cl)c1O)c1cc(Cl)cc(Cl)c1O`, the Potency result is “inactive”.

With `O=C(O)C1(C(=O)Nc2ccc(Cl)cc2Cl)CC1`, the Potency result is “inactive”.

For the compound `CCC(CC)Nc1ccc(C)c(C)c1`, the Potency entry was “inactive”.

With `Nc1ccc([N+](=O)[O-])c(C(F)(F)F)c1`, the Potency result was “inactive”.

Take `CCOC(=O)C(=O)CCc1ccccc1`: the Potency entry was “inactive”.

In the case of `CC(C)(C)Cl`, the Potency entry was “inactive”.

On to `O=C(O)C1(C(=O)O)CCC1.[NH2-].[NH2-].[Pt+2]`, for which the Potency result was “inactive”.

Regarding `CCCCCCCCO[C@@H]1O[C@H](CO)[C@@H](O)[C@H](O)[C@H]1O`, the Potency result is “inactive”.

With `Nc1ccccc1S(=O)(=O)c1ccccc1`, the Potency entry was “inactive”.

For `CCCCC(CC)COC(=O)CCCCCCCCC(=O)OCC(CC)CCCC` (stereo not given), the Potency result is “inactive”.

As to `Nc1ccc(S(=O)(=O)Nc2ccccc2)cc1`, the Potency result was “inactive”.

As for `Cc1oc(-c2ccccc2)nc1CCOc1cccc2c1ccn2CCC(=O)O`, the Potency result is “inactive”.

On to `O=C(NCCO[N+](=O)[O-])c1cccnc1`, for which the Potency entry is “inactive”.

Take `CCCC(=O)Nc1ccc(O)c(C(C)=O)c1`: the Potency result is “inactive”.

Turning to `CCOc1ccc(N=Nc2ccc(/C=C/c3ccc(N=Nc4ccc(OCC)cc4)cc3S(=O)(=O)O)c(S(=O)(=O)O)c2)cc1`, the Potency entry is “inactive”.

Turning to `O=[N+]([O-])c1cccc(S(=O)(=O)O)c1`, the Potency result is “inactive”.

On to `COc1ccc(C)cc1[N+](=O)[O-]`, for which the Potency entry is “inactive”.

Consider `CC(C)OC(=O)C(C)N(C(=O)c1ccccc1)c1ccc(F)c(Cl)c1` (stereo not given), for which the Potency result is “inactive”.

As for `O=C(O)c1ccco1`, the Potency result was “inactive”.

As for `CN(C)CCN(Cc1ccsc1)c1ccccn1`, the Potency result is “inactive”.

As to `CCO[Si](CCCCl)(OCC)OCC`, the Potency result is “inactive”.

For the compound `O=C(O)C(S)C(S)C(=O)O` (stereo not given), the Potency entry was “inactive”.
